Source: PubChem (several laboratories)
Mtb bLac sens – beta-lactam sensitization of Mtb H37Rv; M. tuberculosis H37Rv growth with meropenem, percent inhibition; inhibition, % at 25 µM; hit rate 0.27% among 330,000;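 further: growth measured after seven days incubation then overnight dye step; 0% = bacteria only wells and 100% = bacteria with antibiotic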
Rv3671c inh – inhibits the M. tuberculosis serine protease Rv3671c; P9WHR9; inhibition, % at 5.96 µM; hit rate 0.048% among 320,000; AID 2606; in the data active means inhibition above about 38%;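 further: extracellular domain of Rv3671c used as enzyme; 0% = enzyme with DMSO and 100% = no enzyme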
Target sequence (P9WHR9 whole entry, looked up, the tested form may be a part): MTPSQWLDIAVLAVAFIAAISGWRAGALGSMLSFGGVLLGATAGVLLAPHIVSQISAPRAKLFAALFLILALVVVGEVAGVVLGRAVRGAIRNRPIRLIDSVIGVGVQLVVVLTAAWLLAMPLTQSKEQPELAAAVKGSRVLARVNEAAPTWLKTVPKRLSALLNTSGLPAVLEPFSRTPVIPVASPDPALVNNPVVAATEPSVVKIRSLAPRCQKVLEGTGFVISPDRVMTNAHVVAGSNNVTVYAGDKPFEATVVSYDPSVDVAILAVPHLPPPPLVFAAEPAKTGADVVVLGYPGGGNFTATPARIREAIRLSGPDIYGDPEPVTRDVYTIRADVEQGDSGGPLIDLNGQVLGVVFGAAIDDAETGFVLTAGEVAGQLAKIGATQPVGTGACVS
Mtb FBA inh – inhibits M. tuberculosis FBA enzyme; P9WQA3; purified M. tuberculosis FBA, fluorescence read-out; inhibition, % at 1 µM; hit rate 2.3% among 360,000; AID 588726; in the data active means inhibition above about 27%;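 further: 0% = vehicle and 100% = reference inhibitor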
RecA intein inh – blocks M. tuberculosis RecA intein splicing. inhibition, % (test concentration not listed). hit rate 0.75% among 290,000. cell-free RecA intein splicing, fluorescence; in the data active means inhibition above about 30%;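 further: 0% = vehicle wells and 100% = reference inhibitor control wells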
Mtb UGM inh – inhibitors of M. tuberculosis UDP-galactopyranose mutase; hit rate 0.06% among 320,000; purified UGM, fluorescence polarization probe displacement; inhibition, % at 10 µM; AID 504406; P9WIQ1; in the data active means inhibition above about 10%, passing the limit was not always enough
GDH-TPI counter – counter-screen for M. tuberculosis FBA inhibitors: GDH-TPI coupled enzymes. GDH-TPI coupled enzyme counterscreen, NADH absorbance. inhibition, % at 4.8 µM. hit rate 1.2% among 360,000; in the data active means inhibition above about 30%;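 further: 0% = DMSO wells and 100% = wells lacking the enzyme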
GFP chromo cs – counter-screen GFP chromophore formation inhibition; shares compounds with RecA intein inh; cell-free GFP chromophore formation, fluorescence; EC50, µM; hit rate 83% among 2,100; AID 434968
An asterisk follows results filed as active. In the library only some 4% were active in any assay of this set; here they are far more common. Unless noted, how the calls were made is not given here.

What do the screens show for `Cc1[nH]nc2c1C(c1ccc(O)cc1)C1=C(CC(C)(C)CC1=O)N2` (stereo not drawn)?
Mtb bLac sens: -10; Rv3671c inh: 2; Mtb FBA inh: 7; RecA intein inh: 2; Mtb UGM inh: 1; GDH-TPI counter: 24

How did Oc1[nH]c2ccc(Br)cc2c1N=NC(=S)N1CCOCC1 do in these assays?
Mtb bLac sens: 46; Rv3671c inh: 10; Mtb FBA inh: -3; RecA intein inh: 47*; Mtb UGM inh: 3; GDH-TPI counter: 26; GFP chromo cs: >38

What do the screens show for `CCC(C)NC(=O)c1cn(CCOC)c(=O)c2c1c1ccccc1n2C` (stereo not drawn)?
Mtb bLac sens: 4; Rv3671c inh: 1; Mtb FBA inh: 15; RecA intein inh: 0; Mtb UGM inh: 0; GDH-TPI counter: 0

What do the screens show for `Nc1scc2c(C(=O)N/N=C/c3ccc(Cl)cc3)nn(-c3ccccc3)c(=O)c12`?
Mtb bLac sens: 5; Rv3671c inh: -11; Mtb FBA inh: -3; RecA intein inh: 63*; Mtb UGM inh: -2; GDH-TPI counter: 9; GFP chromo cs: 16*

How did O=C1C(=O)c2ccccc2C([O-])=C1[n+]1ccccc1 do in these assays?
Mtb bLac sens: -2; Rv3671c inh: -13; Mtb FBA inh: -4; RecA intein inh: 84*; Mtb UGM inh: -2; GDH-TPI counter: 15; GFP chromo cs: 6.9*

Results for C#CCOc1ccc(Br)cc1/C=N/O ?
Mtb bLac sens: -5; Rv3671c inh: -9; Mtb FBA inh: -2; RecA intein inh: 1; Mtb UGM inh: 1; GDH-TPI counter: 1

How did O=C(CCl)N(c1ccccc1)c1ccccc1 do in these assays?
Mtb FBA inh: 1; RecA intein inh: 80*; GDH-TPI counter: -2; GFP chromo cs: 22*

Results for COc1ccc(/C=C2/C(=O)N(c3ccccc3)N=C2C)cc1 ?
Mtb bLac sens: -5; Rv3671c inh: -155; Mtb FBA inh: 3; RecA intein inh: 69*; Mtb UGM inh: 0; GDH-TPI counter: -1; GFP chromo cs: 3.2*

Results for O=c1cc(-c2ccc(Cl)cc2)[nH][nH]1 ?
Mtb bLac sens: 4; Rv3671c inh: -153; Mtb FBA inh: 0; RecA intein inh: 94*; Mtb UGM inh: 0; GDH-TPI counter: -10; GFP chromo cs: 1.9*

Results for N#CC1=C(N)Oc2n[nH]c(-c3ccccc3)c2C1c1cccc(OC(=O)N2CCOCC2)c1 (stereo not drawn) ?
Mtb bLac sens: -2; Rv3671c inh: -5; Mtb FBA inh: -4; RecA intein inh: 68*; Mtb UGM inh: -1; GDH-TPI counter: 17; GFP chromo cs: 10*

What do the screens show for `O=c1cc(-c2cccc3ccccc23)[nH][nH]1`?
Mtb bLac sens: -10; Rv3671c inh: 6; Mtb FBA inh: 1; RecA intein inh: 93*; Mtb UGM inh: 2; GDH-TPI counter: -1; GFP chromo cs: 3.5*

What do the screens show for `C[C@]12c3[nH]c4cc(-c5ccco5)ccc4c3CCN1C(=O)[C@@H](CC(=O)NCCCn1ccnc1)C[C@@H]2C(=O)N1CCCCC1`?
Mtb FBA inh: 26; GDH-TPI counter: 10

Results for O=C(NC1CCCC1)C(c1ccc(F)cc1)N(Cc1ccc(Cl)cc1)C(=O)CCl (stereo not drawn) ?
Mtb bLac sens: 11; Rv3671c inh: -2; Mtb FBA inh: 2; RecA intein inh: 59*; Mtb UGM inh: 4; GDH-TPI counter: 4; GFP chromo cs: 7*

How did COc1ccc(-c2csc(-n3ncc(-c4cccs4)c3N)n2)cc1 do in these assays?
Mtb bLac sens: -3; Rv3671c inh: 4; Mtb FBA inh: 0; RecA intein inh: 0; Mtb UGM inh: -2; GDH-TPI counter: 3

What do the screens show for `CC1=NCCc2c1[nH]c1ccccc21`?
Mtb bLac sens: -13; Rv3671c inh: -3; Mtb FBA inh: 20; RecA intein inh: -11; Mtb UGM inh: 2; GDH-TPI counter: 12

Results for Cc1c(CC(=O)NCCCCCC(=O)O)c(=O)oc2c(C)c3oc4c(c3cc12)CCCC4 ?
Mtb bLac sens: -1; Mtb FBA inh: 13; RecA intein inh: -2; Mtb UGM inh: 1; GDH-TPI counter: 8

What do the screens show for `O=C(CCN1C(=O)C2C3C=CC(C3)C2C1=O)N1CCN(c2ccccc2Cl)CC1` (stereo not drawn)?
Mtb bLac sens: -19; Rv3671c inh: -5; Mtb FBA inh: 0; RecA intein inh: 0; Mtb UGM inh: 4; GDH-TPI counter: 5

What do the screens show for `COc1ccc(C(=O)Nc2ccc(O)c3ccccc23)cc1`?
Mtb bLac sens: -2; Rv3671c inh: -20; Mtb FBA inh: -1; RecA intein inh: 98*; Mtb UGM inh: -1; GDH-TPI counter: 8; GFP chromo cs: 0.22*

What do the screens show for `O=C(CCl)N(CCc1ccccc1)CCc1ccccc1`?
Mtb bLac sens: 99; Rv3671c inh: 6; Mtb FBA inh: 5; RecA intein inh: 74*; Mtb UGM inh: 5; GDH-TPI counter: 6; GFP chromo cs: 20*

How did CNc1nc(N)c(C(=O)Nc2cc(C)on2)s1 do in these assays?
Mtb bLac sens: 2; Rv3671c inh: 6; Mtb FBA inh: -3; RecA intein inh: -1; Mtb UGM inh: -3; GDH-TPI counter: 17

What do the screens show for `CC(C)(C)C(=O)Nc1ccc(N=Nc2ccccc2)cc1`?
Mtb bLac sens: -4; Rv3671c inh: -6; Mtb FBA inh: -3; RecA intein inh: 35*; Mtb UGM inh: -5; GDH-TPI counter: 13; GFP chromo cs: 8.7*

How did COc1cc(C)cc(C(=O)O)c1C1=C(O)c2cccc(O)c2C(=O)C1=O do in these assays?
Mtb bLac sens: 6; Rv3671c inh: -1; Mtb FBA inh: 0; Mtb UGM inh: 4; GDH-TPI counter: 1

Results for O=C(/C=C/c1ccccc1)c1c[nH]c2ccccc12 ?
Mtb bLac sens: 0; Rv3671c inh: 1; Mtb FBA inh: -4; Mtb UGM inh: -1; GDH-TPI counter: 23

What do the screens show for `COc1cc(/C=N/NC(=O)CCNC(=O)c2ccccc2Cl)ccc1O`?
Mtb bLac sens: -2; Rv3671c inh: 0; Mtb FBA inh: 1; RecA intein inh: -3; Mtb UGM inh: 0; GDH-TPI counter: 12

Results for Cc1[nH]n(-c2ccccc2)c(=O)c1C(c1ccc([N+](=O)[O-])cc1)c1c(C)[nH]n(-c2ccccc2)c1=O ?
Mtb bLac sens: 6; Rv3671c inh: -185; Mtb FBA inh: -9; RecA intein inh: 95*; Mtb UGM inh: 2; GDH-TPI counter: 11; GFP chromo cs: 1.6*

What do the screens show for `COc1ccc(NC(=O)Nc2ccc(O)c3ccccc23)cc1`?
Mtb bLac sens: 73; Rv3671c inh: -87; RecA intein inh: 67*; Mtb UGM inh: 4; GFP chromo cs: 4.3*
